{"source": "PubChem BioAssay AID1259343", "about": "(VanderVen Lab, College of Veterinary Medicine, Cornell …, 2017)", "note": "Among all 6,200 compounds or so, about 2,900 (47%) were called active. The set was probably picked from earlier hits. The list shows a part of the results. A number with no mark means an inactive call. Cut-off read from the data, not from the text of the source: active = inhibition above about 50%; inactive = the rest.", "data": [{"test": "Mycobacterium tuberculosis growth inhibition, primary screen (AID 1259343)", "settings": "inhibition: at 10 µM, hits give high values; outcome: 10 uM", "values": [{"molecule": "Cc1cc(-c2nnn(CC3(O)CCCCC3)n2)ccc1F", "inhibition": "86.8% (active)"}, {"molecule": "O=C(NS(=O)(=O)CCc1ccccc1)c1cccs1", "inhibition": "57% (active)"}, {"molecule": "O=[N+]([O-])c1ccc(Sc2nnnn2-c2ccccc2)c([N+](=O)[O-])c1", "inhibition": "89.6% (active)"}, {"molecule": "NC(CCc1ccccc1)c1csc(Nc2nccc(C(F)(F)F)n2)n1", "note": "(stereo unspecified)", "inhibition": "50.5% (active)"}, {"molecule": "CC(C)c1ccc2c(c1)CCC1C(C)(C(N)=O)CCCC21C", "note": "(stereo unspecified)", "inhibition": "64.3% (active)"}, {"molecule": "COc1ccc2c(c1)CCCN2Cc1ccc(C(N)=O)cc1", "inhibition": "20.6%"}, {"molecule": "O=C(Nc1cccc(-c2cccc(F)c2)c1)C1CCN(Cc2cccc3cnccc23)CC1", "inhibition": "75.2% (active)"}, {"molecule": "O=C(Nc1ccc(-n2cccn2)cc1)C1CCN(Cc2ccccn2)CC1", "inhibition": "90.4% (active)"}, {"molecule": "COC(=O)c1ccc(CN(Cc2ccco2)Cc2ccc(C)s2)o1", "inhibition": "73.9% (active)"}, {"molecule": "COc1ccc(-n2cc(-c3ccccc3)c3c(NCC(OC)OC)ncnc32)cc1", "inhibition": "19.7%"}, {"molecule": "CCCc1cc(=O)[nH]c(-n2nc(C)cc2NC(=O)Cc2ccc(OC)c(OC)c2)n1", "inhibition": "98.9% (active)"}, {"molecule": "CC(=NNc1nc(C)cs1)c1ccc(Cl)cc1", "inhibition": "0.03%"}, {"molecule": "COc1ccc(OC)c(Nc2nc(Cl)nc(Nc3cc(OC)ccc3OC)n2)c1", "inhibition": "1.76%"}, {"molecule": "COc1cc(N(C)CCC(O)c2ccccc2)ncn1", "note": "(stereo unspecified)", "inhibition": "-15.6%"}, {"molecule": "CC(=NNC(=O)NC1CCCCC1)c1ccco1", "inhibition": "-56.6%"}, {"molecule": "O=S(=O)(c1cccs1)n1nnc2ccccc21", "inhibition": "52.1% (active)"}, {"molecule": "CC1=NN(c2nc(C)cc(C)n2)C(=O)C1Cc1ccccc1Cl", "note": "(stereo unspecified)", "inhibition": "-7.67%"}, {"molecule": "Cc1ccc(NC2=CC(=O)c3sc(C)nc3C2=O)cc1", "inhibition": "99.8% (active)"}, {"molecule": "O=c1[nH]c(=S)[nH]c(O)c1N=Nc1ccc(F)cc1", "inhibition": "104% (active)"}, {"molecule": "CN1CCC(=C2c3ccccc3Sc3ccccc32)CC1", "inhibition": "60.1% (active)"}, {"molecule": "O=C(NCC1CCCCO1)c1ccc2oc(CCCc3ccccc3)nc2c1", "note": "(stereo unspecified)", "inhibition": "47%"}, {"molecule": "Oc1c(-c2ccccn2)sc2ccccc12", "inhibition": "90.9% (active)"}, {"molecule": "OCC1(CCc2ccccc2)CCCN(c2ncnc3sccc23)C1", "note": "(stereo unspecified)", "inhibition": "22.8%"}, {"molecule": "COc1ccc(C(=O)C=Cc2ccc(Br)cc2F)c(OC)c1", "inhibition": "-5.68%"}, {"molecule": "CC(NS(=O)(=O)c1ccccc1C#N)c1ccc(-n2ccnc2)cc1", "note": "(stereo unspecified)", "inhibition": "-48.9%"}, {"molecule": "CC(C)(C)OC(=O)N1CCc2cc(NC(=O)C(=O)NC3CC3)ccc21", "inhibition": "74.5% (active)"}, {"molecule": "O=C(NNc1c(Cl)cc(Cl)cc1Cl)C1CCC1", "inhibition": "47.8%"}, {"molecule": "COc1ccccc1CC(=O)NC1CCSc2ccccc21", "note": "(stereo unspecified)", "inhibition": "-22.7%"}, {"molecule": "Cc1ccccc1CC1(CO)CCCN(C(=O)CCC(F)(F)F)C1", "note": "(stereo unspecified)", "inhibition": "29.1%"}, {"molecule": "COc1cccc(-c2ccnc3[nH]n(-c4ccccc4)c(=O)c23)c1", "inhibition": "46.4%"}, {"molecule": "CCCCc1nnc(NC(=O)N2CCc3ccccc3C2)s1", "inhibition": "33.5%"}, {"molecule": "CNc1cnc(-c2ccc(O)cc2C)cn1", "inhibition": "9.26%"}, {"molecule": "Clc1ccc(CNc2c3c(nc4nncn24)CCC3)cc1", "inhibition": "54.3% (active)"}, {"molecule": "Cc1ccc(NC(=O)CC(=O)N2CCC(C(O)CC(C)C)CC2)cc1Cl", "note": "(stereo unspecified)", "inhibition": "88.3% (active)"}, {"molecule": "Cc1ccc(SCC(=O)NC23CC4CC(CC(C4)C2)C3)cc1C", "inhibition": "-43.9%"}, {"molecule": "Cc1cc(C(C)(C)C)cc(C)c1CCN1CN(CCO)c2nc3ccccc3n2C1", "inhibition": "66.6% (active)"}, {"molecule": "Cc1cccc(-n2cc(CN3CCN(C(=O)c4ccco4)CC3)c(-c3cccc(F)c3)n2)c1", "inhibition": "24.8%"}, {"molecule": "C=CCc1cc([N+](=O)[O-])ccc1O", "inhibition": "101% (active)"}, {"molecule": "CCCCNC(=O)c1ccc(C)c(OCC)c1", "inhibition": "-17.8%"}, {"molecule": "CN(Cc1ccsc1)C(=O)CCc1nnc(CCCc2ccccc2)o1", "inhibition": "inactive"}, {"molecule": "Cc1cc(N)c2ccccc2[n+]1CCCCCCCCCC[n+]1c(C)cc(N)c2ccccc21", "inhibition": "72.6% (active)"}, {"molecule": "Cc1sc(NC(=O)c2ccc3c(c2)CC(C)N3S(C)(=O)=O)nc1-c1ccc(F)cc1", "note": "(stereo unspecified)", "inhibition": "44.9%"}, {"molecule": "CC(C)(C)n1ncc(NCC2CCCc3ccccc32)c(Cl)c1=O", "note": "(stereo unspecified)", "inhibition": "22.4%"}, {"molecule": "O=C(NCc1ccc(Cl)s1)c1ccc(Br)o1", "inhibition": "-14.3%"}, {"molecule": "CN(CC(=O)Nc1ccc(Cl)cc1Cl)Cc1ccsc1", "inhibition": "34.7%"}, {"molecule": "CCCc1nc(C(=O)N2CCOC(c3ccc(Cl)cc3)C2)cs1", "note": "(stereo unspecified)", "inhibition": "28.4%"}, {"molecule": "Cc1ccn2c(=O)nc(SCc3ccc(F)cc3)nc2c1", "inhibition": "1.46%"}, {"molecule": "CCCCc1ccc(N=Cc2c(C)c(C#N)c(=O)n(CCCC)c2O)cc1", "inhibition": "4.37%"}, {"molecule": "CCN(CC)P(=S)(C=C1N(C)c2ccccc2C1(C)C)CC", "note": "(stereo unspecified)", "inhibition": "87.2% (active)"}, {"molecule": "O=[N+]([O-])c1ccc(Sc2nnc(-c3ccco3)o2)c([N+](=O)[O-])c1", "inhibition": "57.5% (active)"}, {"molecule": "COCc1nc(N2CCNCC2)c2c3c(sc2n1)CCCC3", "inhibition": "94.1% (active)"}, {"molecule": "COc1cccc(Nc2nccc3c2cc(-c2ccccc2)n3C)c1", "inhibition": "87.3% (active)"}, {"molecule": "Cc1nc(NC(=O)CNC(=O)Cc2cccc(F)c2)sc1SCC#N", "inhibition": "81.8% (active)"}, {"molecule": "Clc1ccc(OCCOC2OCCOC2OCCOc2ccc(Cl)cc2)cc1", "note": "(stereo unspecified)", "inhibition": "76.8% (active)"}, {"molecule": "COc1ccc2cc(C3CN(Cc4noc(C5CC5)n4)CCO3)ccc2c1", "note": "(stereo unspecified)", "inhibition": "23.6%"}, {"molecule": "N#Cc1nc(NC(=O)C2CC2c2ccc(Br)cc2)[nH]c1C#N", "note": "(stereo unspecified)", "inhibition": "81.5% (active)"}, {"molecule": "CC(C)C(=O)N1CCC(NC(=O)c2cc(C3CC3)on2)CC1", "inhibition": "-6.02%"}, {"molecule": "CS(=O)(=O)CCC(=O)Nc1cccc(-n2cccc2)c1", "inhibition": "81.7% (active)"}, {"molecule": "O=C(CN1CCN(CCC23CC4CC(CC(C4)C2)C3)CC1)N1CCCCC1", "inhibition": "9.26%"}, {"molecule": "CCCCCN(C)C(=O)c1cc(-c2ccc3ccccc3c2)on1", "inhibition": "94% (active)"}, {"molecule": "O=c1[nH]c2ccc(S(=O)(=O)Nc3ccc(Cl)cc3Cl)cc2s1", "inhibition": "19%"}, {"molecule": "CN(Cc1ccc(F)cc1)c1ccc(-c2nc(C3CC3)no2)cn1", "inhibition": "27.2%"}, {"molecule": "COc1cccc(C2Oc3ccccc3C3CC(c4ccc5c(c4)OCCO5)=NN32)c1", "note": "(stereo unspecified)", "inhibition": "103% (active)"}, {"molecule": "Cc1ccc(-c2nc(C)c(C(C)C)c(N3CCNCC3)n2)cc1", "inhibition": "44%"}, {"molecule": "Cc1ccc(C(=O)Nc2ccccc2SCC(F)(F)F)cc1", "inhibition": "45.2%"}, {"molecule": "Fc1ccc(Oc2cc(Cl)ncn2)cc1", "inhibition": "73.1% (active)"}, {"molecule": "Cc1ccc(CC(=O)C(C#N)c2nc3sc(C)c(C)c3c(=O)[nH]2)cc1", "note": "(stereo unspecified)", "inhibition": "37.3%"}, {"molecule": "CSCCC(=O)N1CCC(C(=O)Nc2cccc(-c3cccc(Cl)c3)c2)CC1", "inhibition": "88% (active)"}, {"molecule": "O=C(Nc1ccc(Cl)c(Cl)c1)c1occc1COc1ccccc1", "inhibition": "32.6%"}, {"molecule": "Cc1nonc1CN(C)C(=O)c1coc(COc2cccc(C(F)(F)F)c2)n1", "inhibition": "22.3%"}, {"molecule": "CCc1ccc(C(=O)Nc2ccc(Br)cc2)s1", "inhibition": "73.9% (active)"}, {"molecule": "FC(F)Oc1ccc(C2C=C(c3ccccc3)Nc3nnnn32)cc1", "note": "(stereo unspecified)", "inhibition": "-55.4%"}, {"molecule": "CCOC(=O)N1CCN(C(=O)CSc2cc(-c3ccccc3)ncn2)CC1", "inhibition": "93.6% (active)"}, {"molecule": "O=C(NNC(=O)C1C2C=CC(C2)C1C(=O)O)c1ccc(OC2CCCC2)cc1", "note": "(stereo unspecified)", "inhibition": "97.7% (active)"}, {"molecule": "COc1ccc2c(=O)c3c(oc2c1)C(=O)N(c1nccs1)C3c1ccc(C(C)(C)C)cc1", "note": "(stereo unspecified)", "inhibition": "5.45%"}, {"molecule": "O=C(NCc1ccccc1F)C(C1CCCC1)N1CCN(C(=O)c2ccc(C(F)(F)F)cc2)CC1", "note": "(stereo unspecified)", "inhibition": "-35.5%"}, {"molecule": "O=C(OCC(=O)N1CCCC1)c1ccc([N+](=O)[O-])o1", "inhibition": "39%"}, {"molecule": "CCOC(=O)C1(CCc2ccccc2)CCCN(Cc2cccn2-c2ncccn2)C1", "note": "(stereo unspecified)", "inhibition": "13%"}, {"molecule": "Cc1cc(C)c2c(=O)[nH]c(SCc3nnc(-c4ccc(Cl)cc4)o3)nc2n1", "inhibition": "-6.74%"}, {"molecule": "COc1ccc(-c2nnc(CSC(=S)N3CCCC3)o2)cc1", "inhibition": "84.2% (active)"}, {"molecule": "COc1nc(C)ccc1CNC(=O)C(=O)Nc1cccc(F)c1F", "inhibition": "8.51%"}, {"molecule": "O=[N+]([O-])c1ccc(Sc2ccc([N+](=O)[O-])cc2)cc1", "inhibition": "57.3% (active)"}, {"molecule": "Cc1nn(-c2ccccc2)c(N)c1N=Nc1cccc(Cl)c1", "inhibition": "56% (active)"}, {"molecule": "CCCCN(CCCC)CCCCSc1ccc(O)cc1", "inhibition": "74.1% (active)"}, {"molecule": "NC(=O)C1CN(C2CCCCc3ccccc32)CCO1", "note": "(stereo unspecified)", "inhibition": "49.4%"}, {"molecule": "CC(=O)N1CCC(NC(=O)c2ccc(Oc3ccccc3)cc2)CC1", "inhibition": "16.9%"}, {"molecule": "O=C1C(=Cc2ccc(OC(F)F)cc2OC(F)F)Oc2cc(O)ccc21", "inhibition": "56.9% (active)"}, {"molecule": "COc1ccc(OCCCOc2ccc(Cl)cc2Cl)cc1", "inhibition": "27.8%"}, {"molecule": "CCc1c(C)nc(-n2nc(C)cc2NC(=O)Cc2ccc(OC)c(OC)c2)[nH]c1=O", "inhibition": "101% (active)"}, {"molecule": "O=C(Cc1cc(-c2cc3ccccc3o2)on1)NCc1ccncc1", "inhibition": "75.1% (active)"}, {"molecule": "COc1ccc(NC(=O)c2ccc3c(c2)NC(=O)C(C)S3)cc1", "note": "(stereo unspecified)", "inhibition": "57.4% (active)"}, {"molecule": "O=c1[nH]c(O)c(N=Nc2ccc(SC(F)F)cc2)c(=O)[nH]1", "inhibition": "84% (active)"}, {"molecule": "CN(Cc1nc(-c2cccs2)no1)CC1Cc2ccccc2O1", "note": "(stereo unspecified)", "inhibition": "inactive"}, {"molecule": "Cc1cc(C)cc(NC(=O)CSc2nccn(-c3cccc(F)c3)c2=O)c1", "inhibition": "66.8% (active)"}, {"molecule": "Cc1ccc(S(=O)(=O)CC(=O)Nc2sc3c(c2-c2nc4ccccc4s2)CCN(C)C3)cc1", "inhibition": "-29.9%"}, {"molecule": "O=C(CCc1ccccc1)N1CCN(c2ccc(O)cc2)CC1", "inhibition": "78.6% (active)"}, {"molecule": "CCCC(=O)OCC(=O)Nc1ccc2ccccc2c1", "inhibition": "33.2%"}, {"molecule": "COc1ccc(Cl)c2sc(N(CCCN(C)C)C(=O)Cc3ccccc3)nc12", "inhibition": "69.2% (active)"}, {"molecule": "CC1CCc2c(sc(NC(=O)CN3CCOC(C)C3)c2C#N)C1", "note": "(stereo unspecified)", "inhibition": "30.6%"}, {"molecule": "OCC1(Cc2ccccc2)CCCN(Cc2ccc(OC(F)(F)F)cc2)C1", "note": "(stereo unspecified)", "inhibition": "20.7%"}, {"molecule": "COc1ccc(CC(=O)Nc2cc(-c3cccs3)nn2-c2nc(C)c(C)c(=O)[nH]2)cc1", "inhibition": "99.9% (active)"}, {"molecule": "O=c1ccc2ccc(OS(=O)(=O)c3cccs3)cc2o1", "inhibition": "90.5% (active)"}, {"molecule": "Cc1nnc(N2C(=N)S/C(=C\\c3c(-c4ccccc4)n(C)c4ccccc34)C2=O)s1", "inhibition": "23.3%"}, {"molecule": "Cc1cc(F)ccc1S(=O)(=O)Nc1cc(-c2ccccc2)on1", "inhibition": "69.6% (active)"}, {"molecule": "CC(=NNc1ccc(C(F)(F)F)cn1)c1ccc2c(c1)Nc1ccccc1S2", "inhibition": "-55.5%"}, {"molecule": "COc1cc(COc2ccc(NC(C)=O)cc2)c(OC)cc1Br", "inhibition": "19.7%"}]}]}
